# Source: PubChem (Johns Hopkins Ion Channel Center)
# KCNQ2 enhance – KCNQ2 (rat) channel potentiation; B-score at 10 µM; CHO-K1 KCNQ2, FluxOR thallium flux fluorescence; active compounds read high; hit rate 0.54% among 310,000; O88943;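 active = fluorescence ratio B-score at least 3 SD of library B-scores, with initial fluorescence B-score within 3 of them, cut at about 5.3 in these data; same plate scores as AID 2156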;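 note: B-score of peak minus minimum over baseline fluorescence ratio after K+ and Tl+ stimulus; positive B-score means potentiation of KCNQ2 with more thallium influx and brighter signal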
# Target sequence (O88943 whole entry, looked up): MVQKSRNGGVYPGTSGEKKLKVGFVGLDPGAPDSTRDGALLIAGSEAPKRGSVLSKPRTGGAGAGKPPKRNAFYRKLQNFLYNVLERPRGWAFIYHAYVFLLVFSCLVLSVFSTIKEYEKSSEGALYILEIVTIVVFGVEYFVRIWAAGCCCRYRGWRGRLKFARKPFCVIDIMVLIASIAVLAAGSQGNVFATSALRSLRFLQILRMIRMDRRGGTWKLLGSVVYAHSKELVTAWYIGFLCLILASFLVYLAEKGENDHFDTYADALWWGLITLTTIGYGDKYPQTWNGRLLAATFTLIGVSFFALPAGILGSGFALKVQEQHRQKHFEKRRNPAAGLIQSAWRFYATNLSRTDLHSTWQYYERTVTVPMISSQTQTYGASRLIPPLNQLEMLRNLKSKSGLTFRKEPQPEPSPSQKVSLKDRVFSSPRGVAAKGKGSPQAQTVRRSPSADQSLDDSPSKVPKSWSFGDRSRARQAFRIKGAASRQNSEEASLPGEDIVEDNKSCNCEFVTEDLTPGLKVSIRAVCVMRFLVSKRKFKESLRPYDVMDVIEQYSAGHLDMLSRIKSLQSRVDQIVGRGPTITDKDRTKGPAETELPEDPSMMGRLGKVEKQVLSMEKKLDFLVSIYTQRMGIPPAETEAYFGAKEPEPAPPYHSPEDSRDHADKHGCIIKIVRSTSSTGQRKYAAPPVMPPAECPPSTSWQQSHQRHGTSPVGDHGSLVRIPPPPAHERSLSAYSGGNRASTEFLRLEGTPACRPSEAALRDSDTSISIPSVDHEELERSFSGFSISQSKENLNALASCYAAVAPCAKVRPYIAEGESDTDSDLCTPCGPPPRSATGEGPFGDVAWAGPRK
# KCNQ2 inh – blocks the rat KCNQ2 potassium channel; CHO-K1 KCNQ2, FluxOR thallium flux, 20 min; active compounds read low; O88943; B-score at 10 µM; hit rate 1.1% among 310,000;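 active = fluorescence ratio B-score at most minus 3 library SDs, with starting brightness B-score within 2 library SDs, cut at about -5.5 in these data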
# * = called active by the depositor; i = inactive; nt = no result given. An excerpt weighted towards active compounds, which were near 1.6% of everything screened.
SMILES,KCNQ2 enhance,KCNQ2 inh
COc1ccccc1CNC(=O)COC(=O)c1n[nH]c2ccccc12,-5.88,-5.88*
Fc1cccc(-c2cc3nc(-c4ccccc4)cc(N4CCC5(CC4)OCCO5)n3n2)c1,nt,i
C=CCNC(=S)N1CCC(Cc2ccccc2)CC1,nt,i
COc1ccc(OC)c(NC(=O)c2c3c(nc4ccccc24)CCC3)c1,-6.09,-6.09*
COc1cccc(/C=C2\NC(=O)NC2=O)c1O,0.51,i
O=c1c2ccccc2[nH]c(=S)n1C1CCCCC1,nt,i
O=C(CSc1nnc(C2CCCCC2)n1-c1ccccc1)NCc1ccco1,-5.57,-5.57*
COc1ccc(OCCNS(=O)(=O)c2ccc3oc4ccccc4c3c2)cc1,0.01,i
CCCCC1(Cc2ccc([N+](=O)[O-])cc2)C(=O)N(c2ccccc2)N(c2ccccc2)C1=O,-5.97,-5.97*
CN(C)C(=O)c1ccc(NC(=O)c2ccc(-c3ccc(Cl)cc3)o2)cc1,1.38,i
CCN(CC(=O)NCc1ccc(Cl)cc1)C(=O)c1ccc(S(=O)(=O)NCc2ccco2)cc1,nt,i
O=C(N1CCN(c2cccc(Cl)c2)CC1)C1(S(=O)(=O)c2ccc(Cl)cc2)CC1,nt,i
Cc1ccc(O)c(C2=NNC(c3ccc(Cl)cc3)C2)c1 (stereo not given),nt,i
Cc1ccc(C(=O)OCC(=O)N2CCCC2)cc1,0.02,i
O=C1C=CC(=O)N1N(c1ccccc1)c1ccccc1,-6.24,-6.24*
Cc1ccc(-c2cc(C(=O)Nc3cc(C)on3)c3ccccc3n2)cc1,nt,i
Clc1cccc(-c2nnc(SC/C=C/c3ccccc3)n2Cc2ccco2)c1,-8.28,-8.28*
COc1ccc(NC(=O)c2c3c(nc4ccccc24)CCC3)cc1,nt,i
COc1ccc(-c2cc(C(=O)N3CCN(c4ccccc4O)CC3)c3ccccc3n2)cc1OC,nt,i
COc1ccccc1C(CNC(=O)CCNC(=O)c1ccccc1Cl)N1CCCC1 (stereo not given),nt,i
CCN(CC)C(=O)Cn1c(=O)c2ccccc2n2c(=S)sc(-c3cccc(C)c3)c12,nt,i
COC(=O)c1cc(F)c(-n2cncn2)c(F)c1,0.25,i
CN(C)S(=O)(=O)c1cccc(NC(=O)COC(=O)CNC(=O)c2cccc([N+](=O)[O-])c2)c1,nt,i
COC(=O)c1ccc(OC)c(CSc2nnc(COc3cccc(C)c3)o2)c1,-6.07,-6.07*
O=C(NC(c1ccccc1)c1ccccc1)N1CCOCC1,nt,i
SMILES,KCNQ2 enhance,KCNQ2 inh
Cc1ccc(CN2CCC(c3cc(-c4ccc(Cl)cc4)n[nH]3)CC2)cc1,nt,i
NNC(=S)NC1CCCCCCCCCCC1,-6.88,-6.88*
O=c1c(Cc2c(F)cccc2Cl)c(O)ccn1C1CCCCCC1,-7.85,-7.85*
CN1CCN(c2ccccc2NC(=O)Cc2ccc(Cl)cc2)CC1,1.89,i
CCn1c(NCc2cc(Cl)ccc2O)nc2ccccc21,-5.62,-5.62*
Cc1cc(C)c(S(=O)(=O)Nc2cccc(C(=O)O)c2)cc1S(=O)(=O)Nc1cccc(C(=O)O)c1,1.24,i
COc1ccc(NC(=O)CN(C)C(=O)c2ccc(NS(=O)(=O)c3ccc(F)cc3)cc2)cc1,nt,i
CCOc1ccc(NC(=O)Nc2c(C)n(C)n(-c3ccccc3)c2=O)cc1,nt,i
Cc1nn(CCO)c2nc(-c3cccs3)cc(C(F)(F)F)c12,5.75*,i
Cc1cnc(NC(=O)C(C)N2CCN(C)CC2)s1 (stereo not given),0.4,i
CCCc1cc(-c2n[nH]c(=S)n2CC(C)C)cs1,6.37*,i
O=C1c2ccccc2OC2(C=Cc3ccccc3O2)N1Cc1ccccc1 (stereo not given),-8.32,-8.32*
COc1cc(C(=S)N2CCOCC2)ccc1OS(=O)(=O)c1ccccc1[N+](=O)[O-],1.39,i
CCCOc1ccc(CSC(=N)N)cc1C(=O)OC,2.12,i
Cc1c(CCOC(=O)C2C3CC4CC(C3)CC2C4)sc[n+]1CC(=O)c1ccc(Br)cc1 (stereo not given),-7.19,-7.19*
Cc1ccc(S(=O)(=O)NCc2ccccc2)cc1C(=O)N1CC(C)CC(C)C1 (stereo not given),-6.01,-6.01*
CCCc1nc(SCC(=O)NCc2ccco2)c2c(=O)n(C)c(=O)n(C)c2n1,2.5,i
CN(C)S(=O)(=O)c1cccc(-c2nnc3n2CCCCC3)c1,nt,i
C=CCSc1nc2ccccc2c(=O)n1C1CCOC(C)(C)C1 (stereo not given),-6.04,-6.04*
CCc1ccc(NS(=O)(=O)c2ccc3c(c2)CCN3C(=O)CCC(=O)O)cc1,nt,i
COC(=O)[C@H](Cc1ccccc1)NC(=O)c1cc(COc2c(F)cccc2F)on1,1.93,i
COc1ccc(Cl)cc1NC(=O)CN(C)C(=O)c1n[nH]c2ccccc12,1.12,i
COc1ccc(/C=C/C(=O)NCCSCc2ccco2)cc1OC,1.85,i
Oc1ccccc1-c1nc(NCCN2CCOCC2)c2ccccc2n1,-8.25,-8.25*
Cn1c2ccccc2c2nnc(N/N=C/c3ccc(O)cc3)nc21,0.01,i
SMILES,KCNQ2 enhance,KCNQ2 inh
O=C(NCc1cccnc1)c1c(O)c2cccc3c2n(c1=O)CCC3,nt,i
COc1ccccc1OCCSc1nc2ccccc2n1CC(O)CO (stereo not given),0.59,i
c1ccc(COc2ccc3nocc3c2)cc1,1.25,i
Cc1noc(C)c1S(=O)(=O)N(CC(=O)NC1CCC(C)CC1)c1ccc(C(C)C)cc1 (stereo not given),-7.12,-7.12*
COc1ccc(CC(NC(C)=O)C(=O)NC2CCN(C(=O)Nc3ccccc3C)CC2)cc1OC (stereo not given),1.04,i
Cc1ccc(/C(O)=C2\C(=O)C(=O)N(CC(C)O)C2c2ccccn2)cc1 (stereo not given),0.65,i
CCC(=O)C1CCCN(C(=O)CCc2nnc(C3(c4ccc(Cl)cc4)CCC3)o2)C1 (stereo not given),nt,i
Cc1cc(C)nc(NCCCc2ccccc2)n1,nt,i
CCCOc1cc(N(CC)CC)ccc1/C=C(/C#N)c1nc2ccc(C)cc2[nH]1,nt,i
Cc1cccc(-c2cc(C(=O)Nc3c(C)n(C)n(-c4ccccc4)c3=O)c3ccccc3n2)c1,-5.9,-5.9*
Cc1cc(Br)ccc1OCC(=O)N(Cc1nc(-c2ccccc2)no1)C(C)C,-5.95,-5.95*
Cc1cc(Oc2ccc(C(C)(C)C)cc2)nc(N2CCOCC2)n1,-6.23,-6.23*
Cc1cccc(-c2cc(C(=O)Nc3ccncc3)c3ccccc3n2)c1,nt,i
COc1ccc(N2CC(C(=O)N[C@@H](CC(C)C)C(=O)NC3CCCCC3)CC2=O)cc1 (stereo not given in full),0.57,i
Cc1ccc(NC(=O)C2CC(=O)N(C(C)C)C2)cc1C (stereo not given),0.82,i
CCOC(=O)c1c(N)sc(N)c1C(=O)OCC,9.73*,i
